# Experimental data reported in PubChem BioAssay (NCATS).
# Results filed as inconclusive are left out. The source made the active and inactive calls. Unless noted, the call rests on the fitted dose curve; in most records, active means well fitted curve in the direction sought with a large enough effect; inconclusive means small, poorly fitted or top-dose-only effect, or another doubt; inactive means no such curve, though single readings can be large; an effect the other way counts as inactive or inconclusive.
# Experiments:
# [1] = qHTS profiling for inhibitors of Plasmodium falciparum proliferation (AID 504749);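 further: 0% = DMSO vehicle and full inhibition = artemisinin control; nearly all actives have a fitted effect of over 60% in size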; settings: P. falciparum in erythrocytes, SYBR Green DNA, 72 h; series mostly up to 28.7 µM
# Outline: (§1)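 P. falciparum-infected erythrocytes (0.3% parasitemia, 2.5% hematocrit final) were exposed to compounds for 72 h at 37 C in 5% CO2, then lysed with SYBR Green buffer overnight at room temperature; parasite DNA fluorescence was normalized to artemisinin and DMSO controls.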
# 3D7 = assay: as above; settings: P. falciparum in erythrocytes, SYBR Green DNA, 72 h; series mostly up to 28.7 µM
# Outline: as §1
# 7G8 = assay: as above; settings: P. falciparum in erythrocytes, SYBR Green DNA, 72 h; series mostly up to 28.7 µM
# Outline: as §1
# AA1029 = assay: as above; settings: P. falciparum in erythrocytes, SYBR Green DNA, 72 h; series mostly up to 28.7 µM
# Outline: as §1
# AS120 = assay: as above; settings: P. falciparum in erythrocytes, SYBR Green DNA, 72 h; series mostly up to 28.7 µM
# Outline: as §1
# ATS189 = assay: as above; settings: P. falciparum in erythrocytes, SYBR Green DNA, 72 h; series mostly up to 28.7 µM
# Outline: as §1
# ATS95 = assay: as above; settings: P. falciparum in erythrocytes, SYBR Green DNA, 72 h; series mostly up to 28.7 µM
# Outline: as §1
# C2A = assay: as above; settings: P. falciparum in erythrocytes, SYBR Green DNA, 72 h; series mostly up to 28.7 µM
# Outline: as §1
# CP185 = assay: as above; settings: P. falciparum in erythrocytes, SYBR Green DNA, 72 h; series mostly up to 28.7 µM
# Outline: as §1
# CP191 = assay: as above; settings: P. falciparum in erythrocytes, SYBR Green DNA, 72 h; series mostly up to 28.7 µM
# Outline: as §1
# CP192 = assay: as above; settings: P. falciparum in erythrocytes, SYBR Green DNA, 72 h; series mostly up to 28.7 µM
# Outline: as §1
# CP194 = assay: as above; settings: P. falciparum in erythrocytes, SYBR Green DNA, 72 h; series mostly up to 28.7 µM
# Outline: as §1
# CP201 = assay: as above; settings: P. falciparum in erythrocytes, SYBR Green DNA, 72 h; series mostly up to 28.7 µM
# Outline: as §1
# CP203 = assay: as above; settings: P. falciparum in erythrocytes, SYBR Green DNA, 72 h; series mostly up to 28.7 µM
# Outline: as §1
# CP211 = assay: as above; settings: P. falciparum in erythrocytes, SYBR Green DNA, 72 h; series mostly up to 28.7 µM
# Outline: as §1
# [2] = qHTS drug screen for cell cycle checkpoint inhibitors in PARPi-resistant BRCA-mutant ovarian cancer cell lines. (AID 1963452; calls by dose curve); settings: PEO1/OlaR viability, CellTiter-Glo luminescence, 96 h, stronger effect = lower value
# Outline: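 PEO1, PEO4 and PEO1/OlaR ovarian cancer cells, 600 per well, exposed 96 h at 37C to a dilution series. Viability read by CellTiter-Glo luminescence, normalized to DMSO and empty wells; activity summarized as Z-AUC.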
# [3] = Dual reporter qHTS for agonist of Pregnane X Receptor (hPXR) against the NCATS DSHEA and TCM libraries: Fluorescence readout (AID 1920058); further: 0% is about no effect
# Outline: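 hPXR-Luc HepG2 cells (2000/well) in phenol red-free medium with charcoal-stripped FBS attached for 5 h, then were exposed to compounds for about 24 h at 37 °C. Viability was read by CellTiter-Fluor fluorescence (Ex/Em 405/540 nm) after 1 h.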
# [4] = target: Nuclear receptor subfamily 1 group I member 2 (Homo sapiens) (UniProt O75469); assay: Dual reporter qHTS for agonist of Pregnane X Receptor (hPXR) against the NCATS DSHEA and TCM libraries: Luminescence readout (AID 1920059); further: potency means the concentration at half of the fitted maximal effect
# Outline: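 hPXR-LucHepG2 cells in phenol red-free DMEM with 5% charcoal-stripped FBS, 2000 cells/well, attached 5 h, then exposed 24 h at 37C to compounds; rifampicin as positive agonist control (2.8 nM–92 uM). Luciferase luminescence read.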
# [5] = target: Nuclear receptor subfamily 1 group I member 2 (Homo sapiens) (UniProt O75469); assay: Dual reporter qHTS for antagonist of Pregnane X Receptor (hPXR) against the NCATS DSHEA and TCM libraries: Luminescence Readout (AID 1920060);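 further: HepG2 cells carrying hPXR luciferase reporter stimulated with rifampicin at 2 µM; 0% is about no effect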
# Outline: (§2)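 hPXR-Luc HepG2 cells exposed 24 h at 37 C to compounds with 2 uM rifampicin in antagonist mode; luciferase luminescence measured by ONE-Glo, with CellTiter-Fluor viability read beforehand.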
# [6] = Dual reporter qHTS for antagonist of Pregnane X Receptor (hPXR) against the NCATS DSHEA and TCM libraries: Fluorescence Readout (AID 1920061); further: 0% is about no effect
# Outline: as §2
# [7] = measured here: PEO1 parental Z-AUC
# Chain of Nuclear receptor subfamily 1 group I member 2 (Homo sapiens) (O75469 whole entry, looked up): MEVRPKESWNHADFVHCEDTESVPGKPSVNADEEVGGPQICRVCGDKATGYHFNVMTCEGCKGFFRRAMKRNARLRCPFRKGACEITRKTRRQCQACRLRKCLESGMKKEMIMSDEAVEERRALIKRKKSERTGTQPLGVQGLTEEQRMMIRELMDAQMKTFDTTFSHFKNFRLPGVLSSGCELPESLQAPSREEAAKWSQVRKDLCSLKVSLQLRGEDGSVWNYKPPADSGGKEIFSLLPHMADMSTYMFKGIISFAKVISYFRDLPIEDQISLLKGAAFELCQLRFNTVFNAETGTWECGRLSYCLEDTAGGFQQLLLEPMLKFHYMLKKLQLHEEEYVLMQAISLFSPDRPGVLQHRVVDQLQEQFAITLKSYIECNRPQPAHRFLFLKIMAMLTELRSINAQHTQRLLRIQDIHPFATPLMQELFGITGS
compound,measurement,setting,value
CCOC(=O)C(CCc1ccccc1)NC(C)C(=O)N1Cc2ccccc2CC1C(=O)O (stereo not given),outcome,[1],inactive
same,outcome,3D7,inactive
same,outcome,7G8,inactive
same,outcome,AA1029,inactive
same,outcome,AS120,inactive
same,outcome,ATS189,inactive
same,outcome,ATS95,inactive
same,outcome,C2A,inactive
same,outcome,CP185,inactive
same,outcome,CP191,inactive
same,outcome,CP192,inactive
same,outcome,CP194,inactive
same,outcome,CP201,inactive
same,outcome,CP203,inactive
same,outcome,CP211,inactive
CC(C)N(CCCNC(=O)Nc1ccc(C(C)(C)C)cc1)C[C@H]1O[C@@H](n2ccc3c(N)ncnc32)[C@H](O)[C@@H]1O,Z-AUC,[2],-0.352 (inactive)
same,Z-AUC,[2]; [7],-0.286
same,Z-AUC,[2]; measured here: PEO4 Z-AUC,-0.377
N#Cc1cccc(-c2c[nH]c3ncnc(N4CCOCC4)c23)c1,Z-AUC,[2],0.0885 (inactive)
same,Z-AUC,[2]; [7],0.762
same,Z-AUC,[2]; measured here: PEO4 Z-AUC,0.859
Cn1cc(-c2c[nH]c3ncnc(N4CCOCC4)c23)cn1,Z-AUC,[2],1.31 (inactive)
same,Z-AUC,[2]; [7],1.65
same,Z-AUC,[2]; measured here: PEO4 Z-AUC,1.56
N#CN1CCC[C@@H](n2nc(-c3ccc(Oc4ccc(F)cc4F)cc3)c(C(N)=O)c2N)C1,Z-AUC,[2],-0.296 (inactive)
same,Z-AUC,[2]; [7],0.0658
same,Z-AUC,[2]; measured here: PEO4 Z-AUC,0.537
O=C(O)CC1CCC(c2ccc(-c3ccc(Nc4ccc(C(F)(F)F)nc4)cn3)cc2)CC1 (stereo not given),Z-AUC,[2],-0.639 (inactive)
same,Z-AUC,[2]; [7],-0.457
same,Z-AUC,[2]; measured here: PEO4 Z-AUC,-0.671
COc1ccc2[nH]c(S(=O)Cc3ncc(C)c(OC)c3C)nc2c1 (stereo not given),Z-AUC,[2],0.929 (inactive)
same,Z-AUC,[2]; [7],1.11
same,Z-AUC,[2]; measured here: PEO4 Z-AUC,1.24
CC(=O)O[C@@H]1C[C@@H](C)[C@](O)(CCC2=CC(=O)OC2)[C@@]2(C)CCCC(C)(C)C12 (stereo not given in full),outcome,[3],inactive
same,Potency,[4],12.6 µM (active)
same,outcome,[5],inactive
same,outcome,[6],inactive
Cc1cccc(-c2nn3c(c2-c2ccnc4ccc(C(N)=O)cc24)CCC3)n1,Z-AUC,[2],1.11 (inactive)
same,Z-AUC,[2]; [7],0.368
same,Z-AUC,[2]; measured here: PEO4 Z-AUC,0.508
Cc1nc(-c2cccnc2)sc1C(=O)Nc1ccccc1-c1cn2c(CN3CCOCC3)csc2n1,Z-AUC,[2],0.405 (inactive)
same,Z-AUC,[2]; [7],-0.0743
same,Z-AUC,[2]; measured here: PEO4 Z-AUC,0.19
COc1cccc2c1c(O)c(C(=O)N(C)c1ccc(C(F)(F)F)cc1)c(=O)n2C,Z-AUC,[2],0.835 (inactive)
same,Z-AUC,[2]; [7],0.409
same,Z-AUC,[2]; measured here: PEO4 Z-AUC,0.643
CC(C)[C@](O)(c1ccc2cc(OC(F)F)c(OC(F)F)cc2c1)c1cn[nH]n1,Z-AUC,[2],-0.262 (inactive)
same,Z-AUC,[2]; [7],-0.434
same,Z-AUC,[2]; measured here: PEO4 Z-AUC,-0.604
Nc1ncnc2c1c(COc1cccc(Cl)c1)nn2C1CCOCC1,Z-AUC,[2],-1.18 (inactive)
same,Z-AUC,[2]; [7],-0.772
same,Z-AUC,[2]; measured here: PEO4 Z-AUC,-0.767
C=C1C[C@@]2(O)O[C@@]3(C[C@H]2C(C)C)[C@@H](C)CC[C@@H]13,Z-AUC,[2],-0.318 (inactive)
same,Z-AUC,[2]; [7],-0.38
same,Z-AUC,[2]; measured here: PEO4 Z-AUC,-0.147
